Screens as filed in PubChem BioAssay.
HepG2 viability = HepG2 cytotoxicity, counter-screen for TGF-b inhibitors; HepG2 CAGA-GFP viability, ATP luminescence, 18 h; Potency, µM (highest dose often 46.1 µM), inactives show at the highest dose activity change, negative = cytotoxicity, actives largely listed as cytotoxic; 0.76% of 410,000 active; AID 588856
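CellTiter-Glo luminescence gave cytotoxicity after 18 hours at 37 degrees C. The cells were HepG2 CAGA-GFP in 1% FBS DMEM, stimulated with 500 pg/mL TGF-beta after compound addition. %Activity was normalised to no-cell wells (complete cell-killing) and DMSO (no toxicity), and curves were fitted and classified.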
TGFb inhibitor = blocks TGF-b signaling; 1.2% of 410,000 active; HepG2 CAGA-GFP TGF-b/SMAD3 reporter, GFP fluorescence, 18 h; TGF-beta stimulated, 500 pg/mL final; Potency, µM (doses to about 46.1 µM), for inactives: at the highest dose activity, negative = inhibition, usual class: inhibitors; note: % is set by controls: 0 for no effect and ±100 for the full control effect; nearly all actives have a fitted effect of over 65% in size
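Per well, imaged GFP fluorescence of HEPG2 CAGA-GFP cells gives the signal; cells get compound, then TGF-beta (500 pg/mL final), 18 h at 37 degrees C; %Activity versus -TGF-beta and +DMSO controls.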
TDP1 cell CPT = DT40-hTDP1 cell growth loss with CPT; chicken DT40 Tdp1-/-;hTDP1 cells + 20 nM CPT, ATP luminescence, 48 h; Potency, µM (titrated, usually from 46.2 µM), inactives show top-dose activity change, negative = growth inhibition, most hits filed as inhibitors; 12% of 420,000 active; note: % is set by controls: 0 for no effect and ±100 for the full control effect; nearly all actives have a fitted effect of over 55% in size
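Chicken DT40 Tdp1-/- cells stably complemented with human TDP1 were seeded at 400 cells/well in medium containing 20 nM camptothecin, exposed to pin-transferred compounds, and grown at 37 °C for at least 48 hr. Viability was read as ATP luminescence.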
ATXN2 expr inh = inhibitors of ATXN2 expression; HEK-293 ATXN2-luciferase reporter, luminescence, 24 h; Potency, µM (series often up to 57 µM), inactives show at the highest dose activity change, negative = inhibition, hits mostly inhibitors; 0.72% of 360,000 active; AID 1745845; note: % is set by controls: 0 for no effect and ±100 for the full control effect; nearly all actives have a fitted effect of over 55% in size
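qHTS (up to 57 uM final) was run with 24 h compound exposure of reporter cells at 37 °C. Each well was multiplexed: SteadyGlo luminescence measured ATXN2-luciferase expression after a fluorogenic Gly-Phe-AFC viability readout (25 uM final).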
ATXN viability = viability counter-screen for ATXN expression inhibitors. S2 cells (HEK-293 line with an ATXN2-luciferase reporter) viability, CellTiter-Fluor protease fluorescence, 24 h. Potency, µM (titrated, usually from 56.7 µM), actives largely listed as cytotoxic. 0.49% of 400,000 active; note: nearly all actives have a fitted effect of over 40% in size
DT40 TDP1 no CPT = qHTS for Inhibitors of human tyrosyl-DNA phosphodiesterase 1 (TDP1): qHTS in cells in absence of CPT | AID 686978, 2013 | Potency, µM (top dose mostly 46.2 µM), for inactives: at the highest dose activity change, negative = growth inhibition, most hits filed as inhibitors | DT40 Tdp1-/- hTDP1 cells, no CPT, ATP luminescence, 48 h | 15% of 420,000 active; note: % is set by controls: 0 for no effect and ±100 for the full control effect; nearly all actives have a fitted effect of over 55% in size
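Compound effects on proliferation are scored in DT40 Tdp1-/-;hTDP1 cells in the absence of CPT. ATP levels (CellTiter-Glo luminescence) are recorded after a ≥48 hr, 37 °C incubation.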
* = called active by the depositor; i = inactive; ? = inconclusive; . = not tested or not shown. In the library only some 17% were active in any assay of this set; here they are far more common. Calls come from the whole dose curve; as a rule, active = well fitted curve in the direction sought with a large enough effect; inconclusive = small, poorly fitted or top-dose-only effect, or another doubt; inactive = no such curve, though single readings can be large; an effect the other way counts as inactive or inconclusive. Potency is the fitted concentration of half-maximal effect.

SMILES	HepG2 viability	TGFb inhibitor	TDP1 cell CPT	ATXN2 expr inh	ATXN viability	DT40 TDP1 no CPT
COC(=O)C1(Cc2cc(-c3ccc(Cl)cc3)no2)CCN(C(=O)OC(C)(C)C)CC1	-15%	?	?	-11%	i	18µM*
O=C(Nc1ccnc(-c2cccnc2)n1)c1cccc(Cl)c1Cl	-9%	20%	21µM*	-21%	i	23µM*
Cc1cccc(N(C(=O)c2cnc3n(c2=O)CCS3)C2CCCCC2)c1	-10%	7%	12µM*	-3%	i	?
COc1cc(OC)cc(C(=O)OCC(=O)Nc2ccc(N3CCCCC3)cc2)c1	4%	-2%	-23%	8%	i	-20%
CN(Cc1ccc(Cl)cc1Cl)C(=O)c1cccc(S(=O)(=O)NCc2ccccc2)c1	-31%	?	?	-5%	?	?
CCN(CC)CCN(Cc1cc2cc(C)ccc2[nH]c1=O)C(=O)Nc1ccccc1OC	-31%	5%	?	-1%	i	?
CC1CC(C)CN(S(=O)(=O)c2ccc(C(=O)N(c3ccccn3)C3CCCCC3)cc2)C1 (stereo not drawn)	-19%	-26%	?	-19%	i	16µM*
N#Cc1ncc(-c2ccc3c(c2)OCCOCCOCCOCCO3)nc1C#N	-15%	?	5.8µM*	14%	?	4.6µM*
CC(CCC(=O)O)C1CCC2C3CC(O)C4CC(O)CC[C@]4(C)C3CCC12C (stereo partly drawn)	-2%	-9%	-5%	2%	i	-1%
Cc1nc(-c2ccccc2)nc2[nH]c(C(C)C)cc(=O)c12	-4%	5%	?	-2%	i	21µM*
CC1CC(C)CN(C(=O)c2ccc3c(c2)OCCO3)C1 (stereo not drawn)	-11%	?	?	-4%	i	?
O=C(NCc1ccc(Cl)cc1)c1ccc(NC(=O)N2CC3CCCN3c3ccccc32)cc1 (stereo not drawn)	2%	-8%	16µM*	-13%	i	18µM*
CC(C)c1ccc(NC(=O)C2(C)Cc3c(-c4ccc(N(C)C)cc4)ccnc3O2)cc1 (stereo not drawn)	0%	-6%	?	1%	i	16µM*
C(=N\Nc1nc(Nc2ccccc2)nc(N2CCOCC2)n1)/c1c[nH]c2ccccc12	-22%	4%	12µM*	?	i	8.2µM*
O=c1[nH]c(SCc2ccc(F)cc2Cl)nc2ccccc12	-8%	0%	-42%	0%	i	21µM*
CCN1CCCC1CNC(=O)c1cnn(-c2nccc(-c3ccc(C)o3)n2)c1C1CC1 (stereo not drawn)	.	.	1%	.	i	-4%
Cc1nc2sccn2c(=O)c1S(=O)(=O)Nc1ccc(N2CCN(C)CC2)cc1	2%	2%	0%	-13%	i	-20%
Cc1cc2nc(-c3ccc(SCC(=O)N4CCc5ccccc54)nc3)[nH]c2cc1C	-10%	?	9.2µM*	?	18µM*	23µM*
CSc1ccc(NC(=O)C(C)N2CCN(C)CC2)cc1 (stereo not drawn)	0%	-13%	-23%	5%	i	16%
O=C(Nc1cccc(C(F)(F)F)c1)C1CCCN(S(=O)(=O)c2cccc3nonc23)C1 (stereo not drawn)	0%	-27%	?	1%	i	?
CC1=CC2=NC(=O)CC(C)(C(=O)N(CC(=O)NC(C)(C)C)C3CCCC3)N2C=C1 (stereo not drawn)	0%	-2%	-21%	-1%	i	-6%
CCOc1cc(C(=O)N2CCC(CC3CC(c4ccccc4)=NO3)(C(=O)NCc3ccc(OC)cc3)CC2)cc(OCC)c1OCC (stereo not drawn)	2%	?	?	1%	i	16µM*
CCCCC[C@H]1CN(CCCC)C(=O)[C@@H]1CC(=O)NCc1ccccc1	-30%	-26%	-28%	-2%	i	?
NC(Cc1ccc(Cl)cc1)c1csc(Nc2ccc(C(F)(F)F)cn2)n1 (stereo not drawn)	-98%	?	9.2µM*	-23%	32µM*	9.2µM*
Cc1cccc(NC(=O)c2ccc(S(=O)(=O)N3CCCCC3)cc2)n1	-2%	10%	-28%	2%	i	-26%
SMILES	HepG2 viability	TGFb inhibitor	TDP1 cell CPT	ATXN2 expr inh	ATXN viability	DT40 TDP1 no CPT
Cn1c(NCc2ccccc2)nc2cc(-c3ccccc3)sc2c1=O	-9%	-5%	?	15%	i	?
CCOc1ccc(-n2c(SCC(=O)N3CCC(C)CC3)nc3c([nH]c4ccccc43)c2=O)cc1	-12%	2%	2.1µM*	3%	i	5.2µM*
CCOc1ccc(C2C(C(=O)c3ccco3)=C(O)C(=O)N2CCN2CCOCC2)cc1 (stereo not drawn)	4%	5%	12%	4%	i	3%
CCn1c2ccccc2c2cc(CN3CCN(Cc4cc(OC)ccc4O)CC3)ccc21	-27%	?	26µM*	-24%	i	?
CC1(C(=O)Nc2cccc(NS(C)(=O)=O)c2)Cc2c(-c3ccc(C(N)=O)cc3)ccnc2O1 (stereo not drawn)	3%	12%	-16%	12%	i	-5%
O=[N+]([O-])c1ccc(N2CCN(Cc3ccc(Br)o3)CC2)cc1	-54%	?	?	-28%	?	-8%
O=C(Cc1cccs1)Nc1ccc(-c2nnc(-c3ccccc3)o2)cc1	-1%	1%	-21%	0%	?	-30%
O=C(N/N=C/c1ccc(-c2ccccc2[N+](=O)[O-])o1)c1cccnc1	-18%	-8%	16µM*	15%	i	?
CN1CCN(C(=O)c2cnn(-c3cccc(Cl)c3)c2C2CCN(C(=O)OC(C)(C)C)CC2)CC1	-21%	?	-1%	.	.	-22%
CC1(C(=O)Nc2ccccc2F)CCN1C(=O)Cc1cc(F)ccc1F (stereo not drawn)	-2%	-5%	-1%	-7%	i	?
CCN(CC)c1ncnc2c1[nH]c1ccccc12	-21%	-4%	18µM*	?	i	23µM*
